Measurements taken from PubChem BioAssay AID1740 (National Center for Advancing Translational Sciences (NCATS), 2009).
Results filed as inconclusive are left out. Calls of active or inactive are those of the source. Calls follow the shape of the dose curve; as a rule, active = well fitted activation curve with a large enough effect; inconclusive = small, poorly fitted or top-dose-only effect; inactive = no such curve, though single readings can be large or run the other way.

Experiment: Confirmation Concentration-Response Assay for Enhancers of SMN2 Splice Variant Expression
Settings: HEK293 SMN2-exon7-luciferase splicing reporter, luminescence, 30-36 h; series mostly up to 46.1 µM
Source text: NIH Chemical Genomics Center [NCGC] NIH Molecular Libraries Probe Production centers Network [MLPCN] MLPCN Grant: R03 MH084179-01 Assay Submitter (PI): Elliot Androphy NCGC Assay Overview: Spinal muscular atrophy (SMA) is caused by insufficient levels of the survival motor neuron protein SMN. The SMN locus on chromosome 5q13 contains two inverted copies of SMN called SMN1 and SMN2 which are 99% identical at the amino acid level. SMN1 is a fully functional protein and SMN2 skips exon 7 90% of the time. Skipping of exon 7 produces non-functional protein product. 10% of the SMN2 protein includes exon 7 and is fully functional. In the SMA disease state, mutations in the SMN1 locus are the cause of the disease state. Because only 10% of SMN2 is of the fully functional form, it is not sufficient to overcome the deficiency produced by the loss of the SMN1 product. A therapy that either increase the amount of SMN2 product made or to increase the inclusion of exon 7 has been proposed for the treatment of SMA. We have designed an assay to identify small molecules that can increase the amount of functional SMN2 product by appending a luciferase reporter gene after the native SMN2 gene, such that inclusion of exon 7 in the expressed product places the luciferase sequence in frame, thus generating functional luciferase enzyme.
NCGC Assay Protocol Summary: This screen utilizes a luciferase reporter gene assay, combining the promoter with the major portion of the native SMN2 cDNA (exons 1 -7, intron 8 , exon 8 fused to luciferase) stably expressed in HEK293 cells. Compounds that increase luciferase signal presumably enhance expression of the functional SMN2 splice variant. Passaging media contained DMEM w/ glutamax (+phenol red) 10% FCS, 1x pen/strep, 200 ug/ml hygro, 1x sodium pyruvate. Assay media contained DMEM w/ glutamax (-phenol red) 10% FCS, 1x pen strep, 1x pyruvate Sequence, Parameter, Value, Description (1) Cells, 5 uL, 2000 cells/well, 1536 TC treated White solid bottom plate (2) Time, 10-12 hours, 37C 5% CO2 (3) Compound, 23 nl, MLSMR Library (4) Control Compound, 23 nL, Sodium butyrate st 4.5mM (final) conc (5) Time, 30-36 hours, 37C 5% CO2 (6) Reagent, 3 ul, One Glo (TM) from Promega (7) Time, 5-15 minutes, Room temp (8) Detector, Viewlux: luminescent read, 60 second integration, high speed 2x binning Keywords: Spinal muscular atrophy, SMA, SMN2, high throughput screening, MLSMR, MLPCN, NIH Roadmap, qHTS and NCGC

Potency, active:
COc1nc(-c2ccccc2)nnc1-c1ccccc1 2510 nM
CC(/C=C/C(=O)NO)=C\[C@@H](C)C(=O)c1ccc(N(C)C)cc1 1120 nM

Potency, inactive:
COC(=O)C1=C(C)NC(=O)/C1=C\c1cc(C)n(-c2ccccc2F)c1C
c1ccc(-c2nnc(-c3ccccc3)c(-c3c[nH]c4ccccc34)n2)cc1
Cc1ccc(-c2nnc(-c3ccccc3)c(-c3ccccc3)n2)cc1
Clc1nc(NCc2ccco2)c2[nH]cnc2n1
FC(F)(F)c1nnc(-c2ccccc2)nc1Oc1ccccc1
CCCSc1nnc(Sc2nnnn2-c2ccccc2)s1
Cc1ccc(-c2csc(NC(=O)C3CCN(S(=O)(=O)c4cccs4)CC3)n2)cc1
COc1ccc(-c2csc(N3CCC(C(N)=O)(N4CCCCC4)CC3)n2)cc1
c1coc(CNc2ncnc3nc[nH]c23)c1
OCCCNc1nc(-c2ccc(Cl)cc2)nnc1-c1ccc(Br)cc1
O=C(NCCc1cn2ccsc2n1)c1cccs1
Clc1nc(NCC2CCCO2)c2[nH]cnc2n1 (stereo not given)
COc1nc(-c2ccc(Cl)cc2)nnc1C
CCC(=O)n1nc(NCc2ccccc2OC)nc1NCc1ccccc1OC
Nn1c(SCC(=O)NCCC2=CCCCC2)nnc1C1CCCCC1
Cn1cnc2c(NCc3ccco3)ncnc21
COc1ccc(-c2csc(N3CCC(c4ccccc4)CC3)n2)cc1
Nc1ccccc1-c1nnn(CC(=O)N2CCCc3ccccc32)n1
N#C/C(=C\Nc1ccccc1SC(F)(F)F)c1nc(-c2ccc(Cl)cc2)cs1
CC(C)(C)n1nnnc1C(c1ccc2ncccc2c1)N1CCSCC1 (stereo not given)
NC(=O)C1(N2CCCCC2)CCN(c2nc(-c3ccccc3)cs2)CC1
O=[N+]([O-])c1ccc(-c2nnc(-c3ccccc3)c(N3CCOCC3)n2)cc1
FC(F)(F)c1cccc(Oc2nc(-c3ccccc3)nnc2C(F)(F)F)c1
CCCc1sc(N2CCCC(C(N)=O)C2)nc1-c1ccccc1 (stereo not given)
O=S(=O)(NC1CCCc2ccccc21)c1cnc[nH]1 (stereo not given)
O=C(Nc1cccnc1)/C(N=Nc1c(Cl)cccc1Cl)=C(\O)c1ccccc1
COc1ccc(OC)c(-c2csc(N3CCC(c4ccccc4)CC3)n2)c1
COC(=O)C1=C(CN2CCc3ccccc32)NC(=O)NC1c1cc(C)ccc1C (stereo not given)
CCC1=Nc2ccccc2-c2nnc(SC)nc2O1
NC(=O)N1c2ccccc2C=Cc2ccccc21
Cc1ccc(-c2csc(N3CCC(NS(=O)(=O)c4ccc5c(c4)OCCO5)CC3)n2)cc1
O=C(Nc1nc(-c2ccc3ccccc3c2)cs1)C1CCN(S(=O)(=O)c2cccs2)CC1

activation, inactive:
FC(F)(F)c1cccc(-c2nnc(-c3ccccc3)c(N3CCOCC3)n2)c1 -5.49% [at 9.48 µM]
Cc1ccc(-c2nnc(-c3ccccc3)c(N3CCOCC3)n2)cc1 3.26% [at 9.48 µM]
CC1CN(c2nc(-c3ccc(Br)cc3)nnc2-c2ccccc2)CC(C)N1 (stereo not given) -5.21% [at 9.48 µM]
Clc1ccc(-c2nnc(-c3ccccc3)nc2N2CCSCC2)cc1 6.97% [at 9.48 µM]
Clc1ccc(-c2nnc(-c3ccccc3)nc2-c2c[nH]c3ccccc23)cc1 -10.1% [at 9.48 µM]
Clc1ccc(-c2nnc(-c3ccc(Br)cc3)c(N3CCSCC3)n2)cc1 -10.7% [at 9.48 µM]
